From ChEMBL document CHEMBL4513216, “Probing the Open Global Health Chemical Diversity Library for Multistage-Active Starting Points for Next-Generation Antimalarials” (ACS Infect Dis, 2020)
Out of some 69,000 compounds screened, about 8,600 (12%) showed an effect of 50% or more. Many of the other results were omitted from the sample, so strong results are more common in it than they were.

tested on: Plasmodium berghei; experiment: Screen against P. berghei liver stage (PbLuc), transformed with Luciferase, at 10uM; format: functional, HepG2; conditions: tested at 10 uM

Structure (SMILES)	INHIBITION [%]
CN(C)CCO[C@@H]1CC[C@H]2[C@H]1OCCN2C(=O)CCc1ccccc1	5.65
Cn1cc(C(NCCc2ccccn2)c2cccc(F)c2)cn1 (stereo unspecified)	-1.75
CCC(=O)Nc1ccc2c(c1)CN(C(=O)c1ccco1)CC2	-46.6
CO[C@H]1CCN(C(=O)c2cc(C)on2)[C@H]1Cc1ccncc1	-15.9
Cc1noc(C)c1CNC(=O)N1CCC(CO)CC1	11.8
NCCO[C@H]1C[C@@H](O)C12CCN(C(=O)CCOc1ccccc1)CC2	5.67
O=C1NCC(c2ccc(F)cc2)Cc2[nH]c(CCN3CCCC3)nc21 (stereo unspecified)	43.9
O=C(NCc1ccco1)[C@H]1CC[C@@H]2[C@@H](CCN2c2ncc(F)cn2)O1	38.1
COc1ccc(C(CNS(=O)(=O)c2cn(C)nc2C)N2CCCC2)cc1 (stereo unspecified)	23.15
c1cnc2c(CN3CCCCC3c3ccncn3)cnn2c1 (stereo unspecified)	16.5
Cc1nc2sccn2c1CN(CCCN(C)C)Cc1ccco1	33.5
CN(C)C(=O)CN(C)C(=O)c1cnc(Cc2ccc(F)cc2)s1	2.37
Cc1n[nH]c(C2CN(C(=O)Cn3ccccc3=O)CCO2)n1 (stereo unspecified)	34.5
CN(Cc1cc(Br)cn1C)C(=O)c1ccsc1	-82.2
Cc1cc(S(C)(=O)=O)c(C)c(S(=O)(=O)NC2CCCC2)c1	-1.28
Cc1c(C)n(CC(O)CN2CCCCCC2)c2c(Cl)cccc12 (stereo unspecified)	-48.6
CNc1nc(C2CCCN(C(=O)CNC(C)=O)C2)nc2c1CN(C)CC2 (stereo unspecified)	42.4
Cc1nn(C)cc1C1CC(=O)Nc2c1cnn2C(C)(C)C (stereo unspecified)	-16.5
Cc1ccccc1CC(C)(C)NC(=O)COc1cccc(C(N)=O)c1	38
CCc1cc(C(F)(F)F)c2c(C3CCCN(C(=O)COC)C3)noc2n1 (stereo unspecified)	-8.12
Cc1nc(C(=O)N2CCCC(c3ccc4sc(N)nc4n3)C2)co1 (stereo unspecified)	5.56
Cn1ccc(CN2CCC3(CC2)CC(Nc2ccccn2)CO3)n1 (stereo unspecified)	37.9
CCCS(=O)(=O)N1C[C@@H]2C[C@H](C(=O)N3CCCC3)[C@H](C1)O2	35.8
Cc1nnc2n1CCN(Cc1csc(-c3ccsc3)n1)C2	14.4
Cn1cncc1CN1C[C@@H]2OCCN(c3ncccn3)[C@@H]2C1	63.7
Cc1cccc(OCC(=O)N(Cc2ccncc2)C2CC2)c1	31.3

Structure (SMILES)	INHIBITION [%]
CN(C)c1nc(N2CCCC2)nc2c1CCN(Cc1nccn1C)CC2	50.3
Cn1ccc(NC(=O)Cc2ccccc2F)n1	57.1
Cc1ccc(CN2CC[C@@H](NC(=O)c3cccnc3)[C@H](O)C2)o1	31.1
Cn1ncc2c(=O)[nH]c(CN3CCCc4cc(F)ccc43)nc21	31.7
CCOc1cc(CNCCCn2ccnc2)cc(Cl)c1OCC	58.1
Cc1ncsc1C(=O)NCCNc1cnccn1	60
CCC(CC)C(=O)N(C)CC(=O)Nc1ccc(Br)cn1	21.5
CCc1ccc(C(=O)N2CCN(CC(O)c3ccccc3)CC2)o1 (stereo unspecified)	37.9
CC(C)c1cc(CN(C)C(=O)C(C)N2CCc3ccccc3C2)no1 (stereo unspecified)	63.1
Cc1ccccc1OCCN(C)Cc1noc(CC(C)C)n1	33.7
O=C(CC1CC1)N1CCC2(COCc3cnc(-c4cccnc4)nc32)C1 (stereo unspecified)	42.1
Cn1ccc(C(=O)N2CCCC2c2cc(CO)[nH]n2)n1 (stereo unspecified)	14.385
O=C(c1ccoc1)N1CCOCC2(CCN(C3CCOCC3)C2)C1 (stereo unspecified)	34.4
CS(=O)(=O)N1CCn2c(C(=O)N3CCOCC3)cnc2C1	52.6
COC(=O)CSc1nnc(CCNC(=O)OC(C)(C)C)o1	52.5
Cc1nnc2n1CCN(C(=O)c1cc(Br)c(Cl)[nH]1)C2	18.85
CCn1nc(C)c2nc(C(C)C)nc(NCC(=O)N3CCOCC3)c21	48.2
Cc1cc(CN2CCc3nc(C)n(C)c(=O)c3CC2)[nH]n1	45.6
CNCC(=O)Nc1cccc(-c2cnc(NCCS(C)(=O)=O)nc2)c1	45.6
NC(=O)CN1CC(O)c2ccccc2S1(=O)=O (stereo unspecified)	37.4
O=C(NC[C@]12COC[C@H]1CN(Cc1nccs1)C2)c1cscn1	47.9
CC(C)c1n[nH]c(C(=O)Nc2cc[nH]n2)c1Br	55.9
COCC(=O)N1CCc2cccc(S(=O)(=O)N3CCN(C)CC3)c2C1	8.51
CN(CCCc1cnn(C)c1)C(=O)C1CCN(C(=O)C2CCC2)CC1	38.7
Cc1c(CN2CCCC2c2cncc(CN3CCCC3)n2)cnn1C (stereo unspecified)	12.9
COC(=O)c1ccc(N(C(=O)c2cscn2)C(C)C)c(C)c1	27

Structure (SMILES)	INHIBITION [%]
CCCS(=O)(=O)N1CCO[C@H]2[C@H](OCc3ccccn3)CC[C@@H]21	33.5
FC1(F)CCN(Cc2ccncc2)CC12CCN(Cc1ccccn1)C2 (stereo unspecified)	48.9
O=C(COc1cccc(F)c1)N1C[C@H](CO)C[C@H](CN2CCCC2)C1	10.42
CNC(=O)NC(=O)CN1CCc2c(Br)ccc(F)c2C1	-34.8
O=S1(=O)NC(c2ccnc(N3CCCCC3)n2)=Nc2ccccc21	25.8
Cc1ccoc1C(=O)N1Cc2c(CN3CCCCC3)nn(C)c2C1	3.69
CCN(Cc1c(F)cccc1Cl)c1cc(C2CCNCC2)nc(C)n1	39.6
Cc1nn(-c2ccc(C(=O)O)cc2)c2c1C(CC(C)C)SCC(=O)N2 (stereo unspecified)	10.6
O=C(c1cnn(-c2ccccc2)n1)N1CCCC(n2cccn2)C1 (stereo unspecified)	33.8
COCC1CN(Cc2ccc3c(c2)OCO3)Cc2ncn(C)c21 (stereo unspecified)	38.2
O=C(CCc1nc2cc(Br)cnc2[nH]1)NCc1cccnc1	-2.92
c1cnc(N2CCC(c3cc4cccnc4[nH]3)CC2)nc1	23.2
CCC(=O)Nc1cccc(OCC(=O)N(C)Cc2ccon2)c1	20.2
C(=C\c1ccccc1)/CNCC1CCc2nncn2C1 (stereo unspecified)	17.1
Cc1nc2c(c(=O)n1C)CCN(Cc1cc3ccccc3[nH]1)CC2	60.4
COc1nn(C)cc1C(=O)NCC1(O)CCc2ccccc2C1 (stereo unspecified)	36.5
CS(=O)(=O)N1CCC2(COCc3cnc(-c4ccccc4)nc32)C1 (stereo unspecified)	-69.9
CN(C)[C@H]1C[C@@H](Cc2cc(CO)on2)C1(C)C	-17.1
CS(=O)(=O)NCC1OCCc2cn(CC3CC3)nc21 (stereo unspecified)	44.2
Cc1cccc(CN2C[C@@H]3OCCN(CC(=O)N(C)C)[C@@H]3C2)c1	39.4
Cc1cnc(N2C[C@H]3CCCC(N(C)Cc4ccccn4)[C@H]3C2)nc1 (stereo partly specified)	55.7
COc1ccc(OC)c(CN(C)c2nc3c(cnn3C)c(=O)[nH]2)c1	4.3
CN(C)CCNC(=O)c1sc2ccccc2c1C1CCC(CN)CC1 (stereo unspecified)	-77.3
CCS(=O)(=O)N1CCCC2(CCCN2C(=O)c2cn(C)cn2)C1 (stereo unspecified)	61.9
O=C(O)c1cccnc1CN(Cc1ccsc1)C1CC1	87.5
c1cnnc(NCC2CN(CC3CCOCC3)CCO2)c1 (stereo unspecified)	-35.7

Structure (SMILES)	INHIBITION [%]
CC(Nc1cccc(CN2CCOC2=O)c1)C(=O)Nc1cccc(F)c1 (stereo unspecified)	28.15
CCS(=O)(=O)NCC(=O)N1CCC(c2cc3ccccc3[nH]2)CC1	-17.8
O=C(Nc1cnccn1)[C@@H]1COC[C@H]2CN(C3CCC3)C[C@H]21	24.9
c1coc(CN2CCCn3c(nnc3Cn3cccn3)C2)c1	4.68
O=C(c1cnc2ccccc2c1)N1CCCC(O)(CN2CCCC2)C1 (stereo unspecified)	16.2
Cc1cc(N(C)C)nc(C2CCNC2)n1 (stereo unspecified)	35
CN(C)CCNC(=O)C1Cc2nc(-c3ccsc3)sc2N1CC1CC1 (stereo unspecified)	-16.2
CN(C)CC(=O)N1CCCCC1c1nc(N)ncc1-c1ccccc1 (stereo unspecified)	12.3
CC(C)COCCC(=O)Nc1ccc2oc(=O)n(CCN(C)C)c2c1	-3.08
CNc1nc(N2CCC3(CCCNC3=O)C2)nc2c1CCC2 (stereo unspecified)	-7.17
Cn1ccc(CN2CCC(c3ccccc3)CC2)cc1=O	38
Cc1nc2cc(=O)[nH]n2c(C)c1CC(=O)Nc1cn[nH]c1	53.9
O=C(CN1CCCC(c2ccn[nH]2)C1)Nc1nc2c(s1)CCC2 (stereo unspecified)	83.2
COCC(=O)N1CCCN(Cc2c(C)nc3ccc(Cl)cn23)CC1	73.6
Cc1cc(C)n(C2CN(CC(=O)N(C)Cc3ccco3)C2)n1	39.7
COc1ccccc1NC(=O)NCC(O)c1ccc(F)cc1F (stereo unspecified)	12.7
c1cnc(NCc2cncc3c2CCN(Cc2ccoc2)C3)nc1	19.4
N#Cc1ccc(C(=O)N2CCn3cc(CN4CCCCC4)nc3C2)cc1	52
COc1ccc(F)cc1S(=O)(=O)N1CCN(CCn2ccnc2)CC1	18.2
Cc1ccc(OCc2nc(CNCC3CN(C)CCO3)cs2)cc1 (stereo unspecified)	-45.6
CCOc1ccc(-n2nnc(C(=O)O)c2-c2ccncc2)cc1	15
c1ccc(-c2nc(CCNCc3cccnc3)co2)cc1	45.3
CCN1C[C@H]2CCN(C(=O)Cc3cccc(OC)c3)CC[C@H]2S1(=O)=O	52.4
